Measured values from the supplement of paper PMC9023506.
Where a name gives a salt, the structure may show the parent alone.

Assays:
Conditions in all cases: 10 µM; exposure time: 3 h pre-incubation + 3 h imaging
[1] = test system: Danio rerio larvae (5 dpf); assay: activity during period 15 (no stimuli), difference vs DMSO (percentage points (treated minus DMSO)); higher = more of the behaviour than the DMSO vehicle control
Outline: (§1)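 5-dpf wild-type zebrafish larvae in 96-well ProxiPlates were exposed to library drugs at 10 µM (diluted 1000× from DMSO stocks into egg water). There were 48 larvae per drug, exposed 3 h before and 3 h during imaging at 28.5 °C. Images taken every 6 s covered a 3-h program of rest, moving coloured lines and acoustic pulses, and an ImageJ macro scored movement and upper-half location. Each behaviour score is the treated-group mean minus the DMSO vehicle mean, in percentage points.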

[2] = test system: Danio rerio larvae (5 dpf); assay: startle response to 20-s acoustic pulses, difference vs DMSO (percentage points (treated minus DMSO)); higher = more of the behaviour than the DMSO vehicle control
Outline: as §1

[3] = test system: Danio rerio larvae (5 dpf); assay: habituation to 1-s acoustic pulses, difference vs DMSO (percentage points (treated minus DMSO)); higher = more of the behaviour than the DMSO vehicle control
Outline: as §1

[4] = test system: Danio rerio larvae (5 dpf); assay: optomotor response to fast red moving lines, difference vs DMSO (percentage points (treated minus DMSO)); higher = more of the behaviour than the DMSO vehicle control
Outline: as §1

[5] = test system: Danio rerio larvae (5 dpf); assay: optomotor response to green moving lines, difference vs DMSO (percentage points (treated minus DMSO)); higher = more of the behaviour than the DMSO vehicle control
Outline: as §1

## CC(=O)S[C@@H]1CC2=CC(=O)CC[C@]2(C)[C@H]2CC[C@@]3(C)[C@@H](CC[C@@]34CCC(=O)O4)[C@H]12 [Spironolactone]
[1]
  activity during period 15: -1.27
[2]
  startle response to 20-s acoustic pulses: 1.64

## CC(C)c1ccc2oc3nc(N)c(C(=O)O)cc3c(=O)c2c1 [Amlexanox]
[3]
  habituation to 1-s acoustic pulses: -1.39
[2]
  startle response to 20-s acoustic pulses: 0.978
[4]
  optomotor response: -1.36

## N#C[C@@H]1C[C@@H]2C[C@@H]2N1C(=O)[C@@H](N)C12CC3CC(CC(O)(C3)C1)C2 [Saxagliptin hydrochloride]
[1]
  activity during period 15: 5.2

## COc1ccccc1OCC(O)CN1CCN(CC(=O)Nc2c(C)cccc2C)CC1 (stereo not drawn) [Ranolazine dihydrochloride]
[5]
  optomotor response to green moving lines: -0.274
[2]
  startle response to 20-s acoustic pulses: 2.42
